# BAZ2B inh: qHTS Assay for Inhibitors of BAZ2B; AID 504333, 2011; AlphaScreen BAZ2B-H3K14Ac peptide displacement; Bromodomain adjacent to zinc finger domain protein 2B (Homo sapiens), Q9UIF8; 360,000 tested, 4.4% active; Potency, µM (highest dose often 114 µM), inactives show at the highest dose activity change, negative = inhibition, usual class: inhibitors; note: % is set by controls: 0 for no effect and ±100 for the full control effect; nearly all actives have a fitted effect of over 60% in size
#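 Inhibition is scored as reduced AlphaScreen emission. The BAZ2B/b-H3(5-23)K14Ac complex (50 nM each) in PBS pH 7.4, 0.01% Tween-20 meets compound (up to 110 uM) for 30 min at RT before bead addition.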
# Sfp PPTase inh: qHTS Assay for Inhibitors of Bacillus subtilis Sfp phosphopantetheinyl transferase (PPTase) | 4'-phosphopantetheinyl transferase ffp (Bacillus subtilis), Q9F4F7 | Biochemical Sfp PPTase activity, qHTS | Potency, µM, for inactives: largest response in the series, negative = inhibition, most hits filed as inhibitors | 310,000 tested, 3.5% active;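 note: the enzyme is Sfp with the accession as filed and its product quenches rhodamine fluorescence; 0% = enzyme reaction without inhibitor and -100% = no enzyme wells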
#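 Sfp 15 nM + cpd, 15 min RT; start w/ rhodamine-CoA 5 uM, BHQ-2-YbbR 12.5 uM (final); 50 mM Hepes pH 7.6, 10 mM MgCl2, 0.01% NP-40, 0.01% BSA; read 525/598 nm at 0 and 30 min.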
# G9a block: qHTS Assay for Inhibitors of Histone Lysine Methyltransferase G9a; Histone-lysine N-methyltransferase EHMT2 (Homo sapiens), Q96KQ7; G9a H3K9 monomethylation, AlphaScreen, 2 h; Potency, µM (top dose mostly 102 µM), inactives show at the top dose activity, negative = inhibition, usual class: inhibitors; 350,000 tested, 8.8% active; note: % is set by controls: 0 for no effect and ±100 for the full control effect; nearly all actives have a fitted effect of over 75% in size
# Target sequence (Q96KQ7 913-1193 limits assumed): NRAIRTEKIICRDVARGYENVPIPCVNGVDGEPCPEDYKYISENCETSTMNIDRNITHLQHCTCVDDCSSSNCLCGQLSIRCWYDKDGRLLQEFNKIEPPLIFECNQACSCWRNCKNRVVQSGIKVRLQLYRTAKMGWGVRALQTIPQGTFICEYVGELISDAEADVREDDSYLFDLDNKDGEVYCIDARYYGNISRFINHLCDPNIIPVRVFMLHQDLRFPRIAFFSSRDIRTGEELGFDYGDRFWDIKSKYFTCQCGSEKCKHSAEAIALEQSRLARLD
#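 Signal arises when biotinylated H3K9 peptide, once monomethylated, bridges streptavidin donor and antibody-captured acceptor beads. Enzyme at 20 nM was preincubated 15 min with test compounds; peptide 500 nM and SAM 20 uM then reacted for 2 h.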
# PLK1 PBD block: qHTS for Inhibitors of PLK1-PDB (polo-like kinase 1 - polo-box domain): Primary Screen; 360,000 tested, 2.8% active; Plk1 PBD binding of FITC phosphopeptide, fluorescence polarization; AID 720504, 2013; Serine/threonine-protein kinase PLK1 (Homo sapiens), P53350; Potency, µM, without a hit: max response, negative = inhibition, hits mostly inhibitors; note: series mostly up to about 57 µM; % is set by controls: 0 for no effect and ±100 for the full control effect; nearly all actives have a fitted effect of over 65% in size
# JMJD2A Tudor inh: qHTS Assay for Inhibitors of JMJD2A-Tudor Domain; Lysine-specific demethylase 4A (Homo sapiens), O75164; AlphaScreen JMJD2A-Tudor / H3K4me3 peptide binding; Potency, µM (titrated, usually from 114 µM), for inactives: at the highest dose activity change, negative = inhibition, usual class: inhibitors; 390,000 tested, 4.4% active; note: % is set by controls: 0 for no effect and ±100 for the full control effect; nearly all actives have a fitted effect of over 50% in size
# HP1b binding inh: HTS for Inhibitors of HP1-beta Chromodomain Interactions with Methylated Histone Tails; Chromobox protein homolog 1 (Homo sapiens), P83916; AlphaScreen HP1-beta / biotin-H3K9me3 peptide binding; Potency, µM (top dose mostly 114 µM), for inactives: at the highest dose activity change, negative = inhibition, hits mostly inhibitors; 390,000 tested, 0.56% active; note: nearly all actives have a fitted effect of over 70% in size
# Target sequence (P83916 whole entry, looked up): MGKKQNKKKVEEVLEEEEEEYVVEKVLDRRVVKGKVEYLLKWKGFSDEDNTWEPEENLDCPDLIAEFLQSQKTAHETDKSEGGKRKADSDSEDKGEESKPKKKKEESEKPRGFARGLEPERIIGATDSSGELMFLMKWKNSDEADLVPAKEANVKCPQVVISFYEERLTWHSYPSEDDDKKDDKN
#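 AlphaScreen: HP1-beta (50 nM) preformed 30 min with biotin-H3(1-18)K9me3 peptide (50 nM) in PBS pH 7.4, 0.01% Tween-20. Compound added for 30 min at RT, then streptavidin donor/nickel chelate acceptor beads (10 ug/mL) for 30 min.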
# * hit, by the source's call; ? = inconclusive; · = not tested or not shown; ! = not active in a repeat; [ ] = dose if it differs, or a comment. Rows were chosen to be rich in hits. Some 12% of all compounds tested hit in one or more screens of this group. Calls come from the whole dose curve; as a rule, active = well fitted curve in the direction sought with a large enough effect; inconclusive = small, poorly fitted or top-dose-only effect, or another doubt; inactive = no such curve, though single readings can be large; an effect the other way counts as inactive or inconclusive. Potency is the fitted concentration of half-maximal effect.
SMILES,BAZ2B inh,Sfp PPTase inh,G9a block,PLK1 PBD block,JMJD2A Tudor inh,HP1b binding inh
CCCCCCCCCCOC(=O)Cn1c(COc2ccccc2)[n+](C)c2ccccc21,-2%,40µM*,-12%,-20%,-28%,16%
C[N+]1(CC2COC(c3ccccc3)(C3CCCCC3)O2)CCCCC1 (centres undefined),·,3%,?,·,·,·
CN1CCN(C(=O)c2cc(Cl)cc(Cl)c2NC(=O)c2ccco2)CC1,-2%,11%,17%,27µM*,-12%,-8%
COC(=O)/C(=C/c1cn(C)c2ccccc12)[N+](=O)[O-],?,56µM*,?,·,·,·
CCCN(CCC)C(=O)Cn1c(=O)n(CCCCCC(=O)NCc2ccc3c(c2)OCO3)c(=O)c2sccc21,2%,·,2%[59 µM],·,-12%,5%
COc1cccc(C2C(C(C)=O)=C(O)C(=O)N2CCc2c[nH]c3ccccc23)c1 (centres undefined),-31%,4%,-3%[59 µM],-9%,?,-1%
COc1ccc(-c2nc3cnc(OC)nc3n(-c3ccccc3)c2=O)cc1,·,-1%,5%[0.501 µM],·,·,·
Cc1cc(C(=S)N2CCOCC2)c(C)n1-c1ccc(F)cc1,45µM*,?,·,?,-16%,33%
COc1nc(NCCc2ccc(OC)c(OC)c2)nc(Nc2ccccc2)n1,?,-3%,?,-3%,-33%,-8%
O=C(OCc1ccccc1)c1ccc2c(c1)-c1ccccc1C2=O,-29%,3%,5µM*,1%,-29%,-3%
CCOc1ccccc1C(=O)Nc1cc(C)ccc1NC(=O)c1ccco1,-7%,11%,?,2%,-6%,30%
Cc1ccc(S(=O)(=O)N2Cc3ccccc3CC2C(N)=O)cc1 (centres undefined),·,·,·,-11%,·,·
S=c1nc(-c2ccccc2)[nH]c2ccccc12,-25%,13%,50µM*,-23%,-7%,48%
COCCCn1c(=S)[nH]c2c(sc3ccccc32)c1=O,-11%,79µM*,?,-19%,-35%,-7%
Cc1cc(C)nc(Nc2cccc(C(F)(F)F)c2)n1,8%,6%,50µM*,0%,-3%,39%
COc1cc(OC)cc(C(=O)NC2CCSc3ccccc32)c1 (centres undefined),-13%,23%,?,-13%,-29%,23%
Cc1ccc([N+](=O)[O-])cc1NC(=S)NC(=O)c1c(Cl)cnn1C,-7%,45µM*,·,-3%,-9%,20%
Cc1cc(Br)cc2c1N(Cc1ccccc1OC(C)C)C(=O)C2=O,6.3µM*,·,8.9µM*,·,18µM*,?
CN(C)CCOC(C)(c1ccccc1)c1ccccn1 (centres undefined),0%,7%,10µM*!,-18%,-7%,8%
Cc1c(O)ccc(-c2[nH]ncc2-c2nc3ccccc3s2)c1O,-29%,-3%,12%[12.7 µM],-1%,?,35%
O=C(COC(=O)C1CCC(N2C(=O)C3C4CCC(C4)C3C2=O)CC1)c1ccc(F)cc1 (centres undefined),1%,-4%,-12%,-8%,-4%,30%
NC(=O)CC[C@@H]1NC(=O)[C@@H]2CCCN2C(=O)c2cc([N+](=O)[O-])cc(I)c2NCCCC[C@@H](C(=O)NC(CC(=O)O)C(N)=O)NC1=O (some centres undefined),-25%,17%,56µM*,-5%,-22%,42%
CCCC1Cc2c(sc3ncnc(N)c23)CO1 (centres undefined),5%,-7%,45µM*,-10%,-6%,60%
CN(C)c1ccc(CNC(=O)C2CCN(c3nc4ccccc4[nH]3)CC2)cc1,?,·,16µM*,·,?,-4%[57 µM]
Cc1cccc(NC(=O)c2c(NC(=O)c3cccs3)sc3c2CCC(C)C3)c1 (centres undefined),29%,·,70%[59 µM],·,13%,64%
SMILES,BAZ2B inh,Sfp PPTase inh,G9a block,PLK1 PBD block,JMJD2A Tudor inh,HP1b binding inh
N#CC1=C2CCCCC2(O)NC1=O (centres undefined),·,·,·,-7%,·,·
Cc1cccc2sc(NC(=O)CSCc3ccccc3)nc12,2%,4%,23%[12.7 µM],-21%,8%,72%
COCc1nnc(NC(=O)c2ccc(S(=O)(=O)N3CCCC3)cc2)o1,20µM*,-19%,3%,1%,13µM*,29%
Oc1ccccc1N=Cc1ccc[nH]1,?,25µM*,-11%[12.7 µM],-6%,-10%,31%
CCOC(=O)CNC(=O)CCc1nnc2ccc(N3CCC(C)CC3)nn12,?,17%,15%,24µM*,?,?
COc1ccc(C2=CSC3=NCCN23)cc1F,-10%,-10%,28µM*,-25%,-12%,6%
Cc1ccc(-c2csc(=Nc3ccccc3)n2CCCO)cc1,45µM*,·,16µM*,·,35µM*,?
COCCn1nnnc1C(c1cc2cc(OC)ccc2[nH]c1=O)N1CCC(Cc2ccccc2)CC1 (centres undefined),15%,-9%,-30%[12.7 µM],-3%,-26%,42%
Oc1c(Cl)cc(Cl)cc1CNc1nccs1,0%,6%,79µM*,1%,-13%,16%
O=C(NC1CCCC1)c1ccc(CSc2nc3ccncc3n2Cc2ccc(F)cc2)cc1,-4%,1%,45µM*!,-3%,-24%,20%
COc1ccc(NC(=O)Cn2c(=O)n(Cc3ccco3)c(=O)c3sc4ccccc4c32)cc1OC,2%,·,0%[59 µM],·,-12%,38%
CCCN1C=CC(=C/C=C(\C#N)C(=O)OCC)C=C1,50µM*,-1%,?,·,·,·
COc1cccc(CN2C(=O)c3ccccc3S2(=O)=O)c1,24%,5%,10%[59 µM],-9%,29%,90%
CC(=O)C1=C(N2CCCCC2)CCC1=O,-3%,15%,-30%[12.7 µM],?,-11%[57.1 µM],-8%
COc1cc(C)c(CN2CCN(c3ncccn3)CC2)cc1C,·,·,·,5%,50µM*,?
Cc1ccc(-n2c(C)cc(C(=O)Cn3nc(C(=O)O)c4ccccc4c3=O)c2C)cc1,-10%,-3%,79µM*,-15%,?,-20%
Cc1ccc2c(=O)c(C(=O)c3ccc(F)cc3)cn(CC(=O)NCc3ccccc3)c2n1,8%[57.1 µM],·,-12%[59 µM],·,-8%,23%
CCOC(=O)CN1C(=O)N(CC)C(C)=C(C(=O)OC)[C@@H]1c1ccccc1,-2%,-1%,43%[59 µM],-1%,-11%,31%
